Data on 88 molecules can be found in PubChem BioAssay AID1645859 (Buhrlage Lab, Dana-Farber Cancer Institute and Novartis …, 2021).

In all, about 47,000 compounds went through this assay and about 95 (0.2%) were called active. The sample as a whole holds a higher share of actives than the screen did. A number with no mark means an inactive call. Cut-off read from the data, not from the text of the source: active = inhibition above about 30%; inactive = the rest.

In this assay the target is Ubiquitin carboxyl-terminal hydrolase isozyme L1 (Homo sapiens) (UniProt P09936). The assay is described as follows: blocks human UCHL1 ubiquitin-rhodamine cleavage (AID 1645859). As to conditions: purified UCHL1, Ub-rhodamine cleavage fluorescence; at 20 µM; active compounds read high.
Ubiquitin carboxyl-terminal hydrolase isozyme L1 (Homo sapiens), sequence (P09936 whole entry, looked up): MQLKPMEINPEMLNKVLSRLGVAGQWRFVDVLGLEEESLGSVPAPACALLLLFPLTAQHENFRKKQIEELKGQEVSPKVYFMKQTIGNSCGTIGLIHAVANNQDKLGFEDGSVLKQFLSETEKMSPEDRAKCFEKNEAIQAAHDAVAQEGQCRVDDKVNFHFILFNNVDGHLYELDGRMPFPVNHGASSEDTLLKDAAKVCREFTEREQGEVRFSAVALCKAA
For the molecule `O=C(C1CCC1)N1CCN2C(=O)c3ccccc3[C@H]2C1`, the inhibition (commonly the change of the read-out against control, counted positive when it falls) is -4.57%.

For the molecule `CCn1nccc1-c1cccc(-c2noc(-c3ccccn3)n2)c1`, the inhibition is 3.84%.

Take `O=C(NC1CCOCC1)N[C@H]1C[C@H]2CN(Cc3ccccc3)Cc3ccccc3CN2C1`: the inhibition is 1.49%.

With `COc1cccc(C(=O)NC2CC(=O)N(c3ccc(F)cc3)C2)c1OC` (stereo not drawn), the inhibition is 0.016%.

For `O=C(Cn1cnc2cc3c(cc21)OCCO3)NCCc1ccccc1`, the inhibition was -0.00331%.

Take `Cc1nc(NCCO)c2sc3nc4c(cc3c2n1)COC(C)(C)C4`: the inhibition was 3.92%.

For the molecule `O=C(O)c1ccccc1-c1ccccc1C(=O)Nc1ccccc1O`, the inhibition is 1.93%.

For `Cc1ccc(CNc2nc3nc(CN4CCc5ccccc5C4)cc(=O)n3[nH]2)cc1`, the inhibition is -0.288%.

`CO[C@H]1C[C@@H]2CC[C@@H](C)[C@@](O)(O2)C(=O)C(=O)N2CCCC[C@H]2C(=O)O[C@H]([C@H](C)C[C@@H]2CC[C@@H](O)[C@H](OC)C2)CC(=O)[C@H](C)/C=C(\C)[C@@H](O)[C@@H](OC)C(=O)[C@H](C)C[C@H](C)/C=C/C=CC=C1C`: the inhibition was 6.78%.

Consider `O=C(NCc1ccc(F)cc1F)c1csc(C(=O)NC2CC2)n1`, for which the inhibition is -3.4%.

`Cc1ccccc1Cn1cc(/C=C2/C(=N)N3N=C(COc4ccccc4)SC3=NC2=O)c2ccccc21`: the inhibition is -1.05%.

As for `O=C(O)C1CCCN1Cc1c(-c2cccs2)nc2ccccn12` (stereo not drawn), the inhibition is -7.21%.

Take `Cc1cc(C)c2c(C)c(C(=O)NCc3csc(C)n3)oc2c1`: the inhibition is -0.0316%.

`CC(C)c1ccc(C2CC(=O)c3cn[nH]c3C2)cc1` (stereo not drawn): the inhibition is 0.362%.

Regarding `Cc1cccc(-c2nccnc2C2CCCN(C(=O)c3cnccn3)C2)c1` (stereo not drawn), the inhibition is 5.49%.

For the molecule `O=C(C1CCCN(S(=O)(=O)c2ccccc2)C1)N1CCN(CCc2ccccn2)CC1` (stereo not drawn), the inhibition was -1.48%.

Take `Cc1nnc(-c2c(C)[nH]c(C)c2S(=O)(=O)NCc2ccccc2)o1`: the inhibition was -1.69%.

As for `Cc1ccc(NC(=O)N2CCSc3ccccc32)cc1`, the inhibition is -0.231%.

Regarding `Cc1nn(-c2ccc(Cl)cc2)c2c1C(c1cccc(Br)c1)N1C(=N2)N(C)c2c1c(=O)n(C)c(=O)n2C` (stereo not drawn), the inhibition is -0.542%.

Consider `O=C(Nc1ccc(F)cc1)c1cc(CN2CCOCC2)on1`, for which the inhibition is 1.96%.

As to `O=C1N[C@H]2OCCC[C@H]2[C@H](c2cccc(CNC(=O)c3ccon3)c2)N1`, the inhibition was 1.68%.

`CN(C)c1ncc(CN2CCN(C)C(c3ccccc3)C2)cn1` (stereo not drawn): the inhibition was -0.428%.

For `O=C1CN(C(=O)c2ccc(Cl)o2)c2ccccc2N1`, the inhibition is -5.13%.

On to `COc1cc(C2CC(=O)Nc3cc4c(cc32)OCO4)ccc1O` (stereo not drawn), for which the inhibition was -1.12%.

As to `CSc1ncnc2c1sc1nc(-c3ccccc3)c3c(c12)CC(C)(C)OC3`, the inhibition was 2.83%.

On to `COCC(=O)N1CCCC2(COCCN(CCN(C)C)C2)C1` (stereo not drawn), for which the inhibition is 0.844%.

Take `CC(=O)c1ccc(S(=O)(=O)Nc2cccc(-c3nc4cccnc4s3)c2C)cc1`: the inhibition is 0.0973%.

As to `COc1ccc(C2c3cccn3CCN2C(=O)Nc2cccs2)cc1` (stereo not drawn), the inhibition is -66.3%.

Turning to `COCC(=O)N1CCC(n2c(-c3ccccc3OC)nc3ccccc32)CC1`, the inhibition is -2.92%.

Turning to `O=c1ccc(S(=O)(=O)N2CCCCCC2)cn1Cc1ccccc1`, the inhibition was -3.73%.

As to `O=C(Cn1cnc(S(=O)(=O)N2CCOCC2)c1)Nc1cccc(Cl)c1`, the inhibition is 2.46%.

On to `COc1ccc(C(NC(=O)CN(C)Cc2ccc3c(c2)OCO3)c2ccccc2)cc1` (stereo not drawn), for which the inhibition was 6.51%.

With `CC(C)NC(=O)[C@H]1CCS(=O)(=O)[C@@H]2CN(Cc3ccccc3)C[C@H]12`, the inhibition was 3.58%.

Take `COCCn1ccc2nc(C)c(C(=O)N3CCN(c4cc(C)ccc4C)CC3)cc2c1=O`: the inhibition was 1.94%.

As for `COc1ccc(-n2ncc3c2NC(=O)CC32C(=O)N(CC(C)C)c3ccc(F)cc32)cc1` (stereo not drawn), the inhibition was 3.31%.

For `Cc1cnn(CC2CCCN2Cc2nc(-c3ccco3)no2)c1` (stereo not drawn), the inhibition was -8.36%.

Take `O=C(Nc1nnc(-c2cccc([N+](=O)[O-])c2)o1)C1CCN(S(=O)(=O)c2ccc3c(c2)CCC3)CC1`: the inhibition is 5.08%.

As for `O=C(CN1C(=O)C2CCCC2=Nc2ccccc21)Nc1ccc(F)cc1F` (stereo not drawn), the inhibition was 2.04%.

Take `CCn1c(=O)c2ccccc2n(Cc2nc(-c3ccc(C)cc3)no2)c1=O`: the inhibition is -1.69%.

As for `Cc1cc(OCc2ccc(Cl)cc2Cl)cc2c1C(=O)CC(C)(C)O2`, the inhibition is 3.56%.

Turning to `Cc1cc(/C=C2/C(=N)N3C=CSC3=NC2=O)c(C)n1-c1ccc(F)cc1`, the inhibition is -13%.

Take `Cc1nc2c(c(=O)[nH]1)C(c1ccc(OCc3ccccc3F)cc1)CC(=O)N2` (stereo not drawn): the inhibition is -1.23%.

Consider `O=C(C1CCN(c2nc3cccnc3s2)CC1)N1CCN(c2ncccn2)CC1`, for which the inhibition was 5.79%.

As for `Cc1ccccc1NC(=O)Cc1csc2nc(-c3ccc(F)cc3)cn12`, the inhibition is 6.49%.

For the molecule `Oc1cccc2nc3c(O)cccc3nc12`, the inhibition is 28.5%.

Consider `CC(C)(C)c1ccc(Oc2ccc(NC(=O)c3ccc4c(c3)CCO4)cn2)cc1`, for which the inhibition was 1.03%.

For `COc1cccc(C2NC(=O)c3c(sc4c3CCC(C)C4)N2)c1O` (stereo not drawn), the inhibition was -0.199%.

With `Cc1noc(C2CN(Cc3nccs3)Cc3ccnn3C2)n1` (stereo not drawn), the inhibition is -2.68%.

Take `COC(=O)C(C(C)C)N1CCc2c(C)nc3cc(C#N)nn3c21` (stereo not drawn): the inhibition is -5.64%.

Take `Cc1cc(-c2cncnc2-c2ccc(CNC(=O)Cc3cc(F)ccc3F)cc2)on1`: the inhibition was 2.52%.

Consider `O=C1COC2(CCN(C(=O)C3(c4ccccc4)CCOCC3)C2)CN1c1ccc(F)cc1` (stereo not drawn), for which the inhibition was 2.68%.

On to `O=C1CCCN1c1ccc(S(=O)(=O)N2CCc3ccccc3C2)cc1`, for which the inhibition was -1.26%.

Consider `O=C(C1=Cc2ccccc2OC1)N1CCN(c2ccccc2)CC1`, for which the inhibition is 0.226%.

As for `O=C(Cc1ccccc1Cl)Nc1ccc(N2CCOCC2)cc1`, the inhibition was 2.8%.

As to `Cc1ccc(CN2C[C@H]3C[C@H](C(=O)NC(C)C)[C@@H](C2)O3)o1`, the inhibition was 2.08%.

`O=C(Cc1ccccc1)Nc1ccc(-c2nc3cnccc3o2)c(O)c1`: the inhibition is 0.256%.

As for `O=C(c1cn(-c2cc(-c3nc(C4CC4)no3)ccn2)cn1)N1CCCCCC1`, the inhibition was -3.62%.

With `COc1cc(OC)cc(-c2nnc(NC(=O)c3ccc([N+](=O)[O-])o3)o2)c1`, the inhibition was 1.67%.

As to `CN1Cc2ccccc2CC2(CC(Nc3ccc(C(=O)O)cc3)C2)C1=O` (stereo not drawn), the inhibition is -3.39%.

For the molecule `COc1ccc(OC)c(NC(=O)[C@H]2C[C@H](C)N[C@]23C(=O)Nc2c(Cl)cc(C)cc23)c1`, the inhibition is -6.13%.

Turning to `c1cc(N2CCCCCC2)ncc1-c1noc(CN2CCCC2)n1`, the inhibition was 0.394%.

Consider `Cc1nc(Nc2ccccn2)cc(C2CCCN2Cc2ncc[nH]2)n1` (stereo not drawn), for which the inhibition is -2.35%.

On to `Cc1cc(NC(=O)c2ccc(C(=O)N(C3CCCCC3)C3CCCCC3)cc2)cc(C)c1O`, for which the inhibition was 4.77%.

For the molecule `CCN1CCN(c2ccc(-c3nc(-c4cccc(F)c4)no3)cn2)CC1`, the inhibition is -1.45%.

Take `CC1(C)Cc2c(c(-c3ccco3)nc3sc4c(SCCCc5ccccc5)ncnc4c23)CO1`: the inhibition was 56.3% (active).

For the molecule `O=C(Nc1nc2nc(-c3ccccc3)cc(=O)n2[nH]1)C1CCCCC1`, the inhibition is 4.88%.

`NS(=O)(=O)c1ccc(CCNc2nccn(-c3ccc4c(c3)OCO4)c2=O)cc1`: the inhibition is -4.71%.

As for `COCCNC(=O)c1cc(-c2ccn(C3CCCC3)n2)n2ccccc12`, the inhibition is -0.227%.

On to `O=C(NCCN1CCOCC1)C1CCN(c2ccc(N3CCCCC3)nn2)CC1`, for which the inhibition is -0.229%.

Consider `COc1ccc(C(Nc2ccc(S(=O)(=O)NCC3CCCO3)cc2)C(=O)NCC2CCCO2)cc1` (stereo not drawn), for which the inhibition is 1.49%.

For `CC(C)[C@H](NC(=O)[C@@H]1Cc2c([nH]c3ccccc23)C2c3ccccc3C(=O)N21)C(=O)NCCc1ccccc1` (stereo partly drawn), the inhibition was 0.101%.

For `Cc1ccc(CNC(=O)c2cc(=O)nc3sc(N4CCCC(C)C4)nn23)cc1` (stereo not drawn), the inhibition is 0.655%.

For the molecule `COCC(=O)N1CCN2C[C@H]1C(=O)NC[C@H]1O[C@@H](CC(=O)N[C@H]3C[C@@H](C2=O)N(Cc2ccc(OC(F)(F)F)cc2)C3)[C@H](O)[C@@H]1O`, the inhibition was -6.2%.

As for `CCOc1ccccc1-c1nc(-c2nnn(Cc3ccccc3)c2C)no1`, the inhibition is 7.54%.

Turning to `O=c1c2ccccc2c(-c2nc(-c3ccncc3)no2)cn1-c1ccc(F)cc1`, the inhibition was 3.33%.

Consider `COCCC(=O)N1CCC2(C/C=C/Cc3ccccc3OCC(=O)NCCNC2=O)CC1`, for which the inhibition was 3.12%.

`CC(=O)NCc1nc(-c2ccc3c(c2)nc(C)c(=O)n3C2CCCC2)no1`: the inhibition is -31.3%.

On to `COC(=O)CC[C@H]1CNC(=O)[C@@H]2[C@@H](CCN2C2CCCCC2)N1C`, for which the inhibition is 8.17%.

Regarding `CCCN1CCC(Nc2ncnc3scc(-c4ccccc4)c23)CC1`, the inhibition is -1.59%.

As for `O=C(NC1CC1)c1nc(-c2ccc(-n3cccc3)cc2)no1`, the inhibition was 1.38%.

As for `CCOC(=O)C(Cc1ccccc1)NC(=O)CCC(=O)c1ccc(OC)cc1` (stereo not drawn), the inhibition is 1.4%.

With `Cc1nc2ccccc2n(CC(=O)NCc2ccc(OC(C)C)cc2)c1=O`, the inhibition is -4.18%.

For the molecule `Cn1c(CCN2CCCC2)nc2cc(NS(=O)(=O)c3ccccc3)ccc21`, the inhibition is -2.94%.

As to `Cc1nccn1-c1cccc(C2CCCN(c3ncccn3)C2)n1` (stereo not drawn), the inhibition is -0.888%.

For the molecule `O=C(Cn1c(=O)n(Cc2cccs2)c(=O)c2cc(Cl)ccc21)NCC1CCCO1` (stereo not drawn), the inhibition was 0.727%.

On to `COc1ccc(NC(=O)C2=C(C)Nc3ncnn3C2c2cccc(OCc3ccc(F)cc3)c2)c(OC)c1` (stereo not drawn), for which the inhibition is 4.6%.

On to `COCCCn1c(C(=O)N2CCC(C)CC2)cc2c(=O)n3ccccc3nc21`, for which the inhibition was -5.93%.

On to `CCc1nnc2ccc(C(=O)N3CCN(c4ccccn4)CC3)cn12`, for which the inhibition is 1.5%.
